Assay [1] in a line: CCTE_Deisenroth_AIME_384WELL_CTox_Active: Cytotoxicity Assessment (CTOX) in CCTE's 384-well Estrogen Receptor Transactivation Assay with AIME metabolic competence (metabolism positive), Deisenroth Lab (AID 2284037).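 Note: chemicals first conditioned 2 h by alginate-bound induced rat liver S9 before cells; activity means signal loss indicating cell death.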 In a few lines:
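Cytotoxicity in VM7Luc4E2 breast cells, 24 hour, measured as protease-substrate fluorescence loss, after 2-hour metabolic conditioning with induced rat hepatic S9 in alginate microspheres. Concentrations 0.002 - 200 uM, 10 points, bidirectional fitting.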

Assay [2] relates to Thyroperoxidase (TPO), gene 54314. In words: CCTE_Simmons_AUR_rTPO: CCTE's Amplex UltraRed Assay for Thyroperoxidase (TPO) Inhibition, Simmons Lab (AID 2283662).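 For AC50: potency for loss of signal meaning inhibition of peroxidase activity.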 The procedure, abridged: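 Cell-free peroxidase activity assay using rat thyroid gland microsomes with excess H2O2 (300 uM) and 25 uM Amplex UltraRed. Compounds tested from 5 nM to 87.5 uM; fluorescence measured after 30 min at 37C, analysed relative to DMSO baseline.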

A short description of assay [3]: CCTE_Simmons_CellTiterGLO_HEK293T: Viability Assessment in CCTE's Assays for Thyroperoxidase (TPO) Inhibition, Simmons Lab (AID 2283665).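 For AC50: cells exposed to compound for 24 h before readout; actives reduce ATP signal below DMSO vehicle meaning cytotoxicity.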 In a few lines: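 ATP depletion measured in HEK293T cells after 24 h dosing (8 concentrations, 5 nM–87.5 uM final; DMSO 0.5%) using CellTiter-Glo luminescence; curves fit for loss of signal against DMSO baseline.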
Assay [4] concerns the target Luciferin 4-monooxygenase (Photinus pyralis) (UniProt P08659). Nature of the assay: CCTE_Simmons_QuantiLum_inhib_2: CCTE's Firefly Luciferase Inhibition Assay, Simmons Lab (AID 2283767). The procedure, abridged:
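Eight-point titrations of each chemical, 5 nM–87.5 uM final in 0.5% DMSO, were run in three biological replicates against recombinant luciferase for 30 min at 37C. Bioluminescence signal loss, read on reagent injection, gave the inhibition endpoint.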

Assay [5] addresses human Peripheral-type Benzodiazepine Receptor (PBR), TSPO (gene 706) (UniProt P30536). In words: NVS_MP_hPBR: NovaScreen (NVS) Membrane Protein Assay for human Peripheral-type Benzodiazepine Receptor (PBR) (AID 2283331).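 Note: hits reduce radioligand binding relative to DMSO baseline.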 The procedure, abridged: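 Cell-free binding to human colonic membrane preparations measured by filter-based scintillation counting after 1 h. Compounds first run at 25 uM in duplicate, then concentration series for actives; signal loss against DMSO baseline.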

Assay [6] deals with rat Peripheral-type Benzodiazepine Receptor (PBR), Tspo (gene 24230) (UniProt P16257). Nature of the assay: NVS_MP_rPBR: NovaScreen (NVS) Membrane Protein Assay for rat Peripheral-type Benzodiazepine Receptor (PBR) (AID 2283335). In a few lines: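 Single-concentration duplicate screening at 25 uM preceded concentration-series retesting of actives. Binding of a specific radioligand to rat kidney membrane PBR was read by filtration radiodetection after 1 h, with plate-wise positive and negative controls.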

A short description of assay [7]: CCTE_Padilla_ZF_Score.General: CCTE's 144 Hour Post-fertilization zebrafish Assay Score for General Malformation, Padilla Lab (AID 2284411; active = hit-call score of the fitted dose curve at least 0.9, where 1 is the maximum; inactive = score below 0.9). In a few lines:
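Malformation, death and hatching were scored at 6 dpf by two blinded observers under a stereo microscope. Embryos were dosed singly from 6-8 hpf in sealed plates of 10% Hanks' at 26C and rinsed on 5 dpf; DMSO baseline.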

Assay [8] deals with Sodium/Iodide Symporter (NIS), SLC5A5 (gene 6528). Nature of the assay: CPHEA_Stoker_NIS_Inhibition_RAIU: CPHEA's Radioactive Iodide Uptake (RAIU) Assay for Sodium/Iodide Symporter (NIS) Inhibition, Stoker and Laws Labs (AID 2283841). The procedure, abridged: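 Iodide uptake through human NIS is measured in an engineered HEK293T line. Cells take up 125I (329pM final) for 2 hours at room temperature alongside chemicals at 0.001–100uM. Retained radioactivity is counted, and the signal is expressed against DMSO controls.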

Assay [9] is described as follows: CPHEA_Stoker_NIS_Cytotoxicity: Cytotoxicity Assessment for CPHEA's Radioactive Iodide Uptake (RAIU) Assay for Sodium/Iodide Symporter (NIS) Inhibition, Stoker and Laws Labs (AID 2283897). In a few lines: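 ATP luminescence (Cell Titer Glo) measured viability, with loss of signal normalized to DMSO controls. Cells: hNIS-HEK293T-EPA, seeded 40 hours prior. Dosing: 0.001–100uM, 2 hours, room temperature, uptake buffer pH 7.4.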

The target in assay [10] is Nuclear receptor subfamily 1 group I member 2 (Homo sapiens) (UniProt O75469). Nature of the assay: NVS_NR_hPXR: NovaScreen (NVS) Nuclear Receptor Binding Assay for human Pregnane X Receptor (PXR) (AID 2283365).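 Note: a drop in FRET signal versus DMSO baseline means the compound binds.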 In a few lines:
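Read-out: TR-FRET, human PXR, 2 h post-dosing, cell-free. Loss of signal vs DMSO taken as binding activity; 25 uM primary, concentration series secondary.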

A short description of assay [11]: CEETOX_H295R_OHPREG: CeeTox H295R High-throughput Steroidogenesis Assay for OH-Pregnenolone (OHPREG) (AID 2283434; active = hit-call score of the fitted dose curve at least 0.9, where 1 is the maximum; inactive = score below 0.9). To be noted: actives raise or lower the signal. In a few lines:
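Secreted 17alpha-hydroxypregnenolone measured by HPLC-MS/MS after liquid-liquid extraction. Human adrenal H295R cells received 48 h forskolin (10 uM) stimulation before 48 h chemical exposure at 0.1% final DMSO; MTT viability in same wells; bidirectional fit against DMSO.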

Assay [12] in a line: CEETOX_H295R_PROG: CeeTox H295R High-throughput Steroidogenesis Assay for Progesterone (PROG) (AID 2283442; active = hit-call score of the fitted dose curve at least 0.9, where 1 is the maximum; inactive = score below 0.9;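 for AC50: human H295R adrenal cells primed with 10 µM forskolin before dosing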). To be noted: actives raise or lower the signal. In a few lines:
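Measured analyte is progesterone secreted by H295R cells at 48 h of chemical treatment, following 10 uM forskolin priming. Quantitation used HPLC-MS/MS against a 7-point standard curve; cytotoxicity was checked by MTT absorbance.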

Assay [13] deals with human Ephrin type-A Receptor 1 (EphA1), EPHA1 (gene 2041) (UniProt P21709). In words: NVS_ENZ_hEphA1: NovaScreen (NVS) Enzymatic Assay for human Ephrin type-A Receptor 1 (EphA1) (AID 2283158).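 Note: activity is signal loss versus DMSO meaning EphA1 kinase inhibition.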 In a few lines:
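Here the EphA1 protein is recombinant and the substrate fluorescent, with electrophoretic separation before fluorescence detection at 1 hour. Signal loss against DMSO defines activity; plate controls included; follow-up concentration series reach 50 uM.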

Assay [14] is described as follows: CEETOX_H295R_11DCORT: CeeTox H295R High-throughput Steroidogenesis Assay for 11-Deoxycortisol (11DCORT) (AID 2283432; active = hit-call score of the fitted dose curve at least 0.9, where 1 is the maximum; inactive = score below 0.9;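 note: 11-deoxycortisol secreted into the medium measured by LC-MS/MS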). To be noted: actives raise or lower the signal. In a few lines:
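Adrenal carcinoma line H295R, run per OECD 456 with minor changes, was forskolin-stimulated (10 uM, 48 h) before a 48 h chemical exposure at 0.1% DMSO. Secreted 11-deoxycortisol was quantified by HPLC-MS/MS.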

The nature of assay [15]: CEETOX_H295R_CORTIC: CeeTox H295R High-throughput Steroidogenesis Assay for Corticosterone (CORTIC) (AID 2283437; active = hit-call score of the fitted dose curve at least 0.9, where 1 is the maximum; inactive = score below 0.9). To be noted: actives raise or lower the signal. The procedure, abridged: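 Medium corticosterone was quantified by tandem mass spectrometry following 48 hours of chemical exposure (0.1% DMSO) in human H295R cells previously stimulated 48 hours with 10 uM forskolin. Viability checked by MTT; chemicals diluted and retested when viability fell below 70%.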

A short description of assay [16]: CEETOX_H295R_CORTISOL: CeeTox H295R High-throughput Steroidogenesis Assay for Cortisol (AID 2283438; active = hit-call score of the fitted dose curve at least 0.9, where 1 is the maximum; inactive = score below 0.9;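 note: cortisol secreted into medium quantified by LC-MS/MS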). To be noted: actives raise or lower the signal. The procedure, abridged:
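Steroidogenesis in H295R, per modified OECD 456: 48 h forskolin (10 uM), then 48 h exposure, 0.1% DMSO. Cortisol by extraction and tandem MS; viability by MTT (570/650 nm); cytotoxic chemicals diluted and re-tested.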

Assay [17] is described as follows: CEETOX_H295R_DOC: CeeTox H295R High-throughput Steroidogenesis Assay for DOC (AID 2283439; active = hit-call score of the fitted dose curve at least 0.9, where 1 is the maximum; inactive = score below 0.9). To be noted: actives raise or lower the signal. In a few lines: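 H295R, fsk 10 uM ×48 h pre, cmpd ×48 h (0.1% DMSO). Media → MTBE extr. → LC-MS/MS, DOC. Bidirectional fit vs DMSO; MTT viability same wells, re-test diluted if <70%.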
The target in assay [18] is Nucleoli Translocation, AR (gene 367) (UniProt P10275). Nature of the assay: UPITT_HCI_U2OS_AR_TIF2_Nucleoli_Antagonist: University of Pittsburgh U2OS Androgen Receptor-Transcriptional Intermediary Factor 2 (AR-TIF2) Antagonism High Content Imaging Assay for Nucleoli Translocation (AID 2283997). In a few lines: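 Antagonism is read as loss of nucleolar AR-RFP signal relative to DHT, imaged in U2OS cells also carrying GFP-TIF2. Compounds screened at 20 uM final, 0.2% DMSO; primary actives retested in triplicate.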

For assay [19], the target named is Ratio of Nucleoli Translocation and Cytoplasm, AR (gene 367) (UniProt P10275). In words: UPITT_HCI_U2OS_AR_TIF2_Nucleoli_Cytoplasm_Ratio_Agonist: University of Pittsburgh U2OS Androgen Receptor-Transcriptional Intermediary Factor 2 (AR-TIF2) Agonism High Content Imaging Assay for Ratio of Nucleoli Translocation and Cytoplasm (AID 2284000).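 Note: hits raise the red nucleolar to cytoplasm ratio above vehicle.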 The procedure, abridged: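 Compounds tested at 20 uM final in primary screen (0.2% DMSO) and 0.195-50 uM final in dose-response (0.5% DMSO). Imaging of human U2OS cells bearing RFP-AR and GFP-TIF2; endpoint is nucleoli/cytoplasm red signal ratio, positive direction relative to DMSO.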

“And” between values parts separate entries of the source, which are not always exact repeats. Equal values may be shown once. Results filed as inconclusive are left out. Some compounds were tested as several samples or in several runs, with calls that do not always agree. The source made the active and inactive calls. Rule for the calls, unless noted: active = hit-call score of the fitted dose curve at least 0.9, where 1 is the maximum; inconclusive = response in the unintended direction; inactive = score below 0.9.

This note sets out measurements from PubChem BioAssay (EPA / NIEHS).

Sequence of Nuclear receptor subfamily 1 group I member 2 (Homo sapiens) (O75469 whole entry, looked up): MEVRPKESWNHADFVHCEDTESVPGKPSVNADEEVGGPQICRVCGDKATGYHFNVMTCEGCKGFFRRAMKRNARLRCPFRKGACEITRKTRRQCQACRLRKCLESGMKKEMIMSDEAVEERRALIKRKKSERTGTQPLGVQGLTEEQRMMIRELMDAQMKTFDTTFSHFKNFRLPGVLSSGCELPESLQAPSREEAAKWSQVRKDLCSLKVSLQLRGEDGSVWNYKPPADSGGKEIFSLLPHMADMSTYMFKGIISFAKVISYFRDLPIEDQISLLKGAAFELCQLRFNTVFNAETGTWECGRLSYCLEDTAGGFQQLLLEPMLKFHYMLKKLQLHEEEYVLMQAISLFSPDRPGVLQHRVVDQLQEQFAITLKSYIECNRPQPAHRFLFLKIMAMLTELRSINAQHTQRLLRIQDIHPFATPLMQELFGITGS
Sequence of human Ephrin type-A Receptor 1 (EphA1), EPHA1 (gene 2041) (P21709 whole entry, looked up): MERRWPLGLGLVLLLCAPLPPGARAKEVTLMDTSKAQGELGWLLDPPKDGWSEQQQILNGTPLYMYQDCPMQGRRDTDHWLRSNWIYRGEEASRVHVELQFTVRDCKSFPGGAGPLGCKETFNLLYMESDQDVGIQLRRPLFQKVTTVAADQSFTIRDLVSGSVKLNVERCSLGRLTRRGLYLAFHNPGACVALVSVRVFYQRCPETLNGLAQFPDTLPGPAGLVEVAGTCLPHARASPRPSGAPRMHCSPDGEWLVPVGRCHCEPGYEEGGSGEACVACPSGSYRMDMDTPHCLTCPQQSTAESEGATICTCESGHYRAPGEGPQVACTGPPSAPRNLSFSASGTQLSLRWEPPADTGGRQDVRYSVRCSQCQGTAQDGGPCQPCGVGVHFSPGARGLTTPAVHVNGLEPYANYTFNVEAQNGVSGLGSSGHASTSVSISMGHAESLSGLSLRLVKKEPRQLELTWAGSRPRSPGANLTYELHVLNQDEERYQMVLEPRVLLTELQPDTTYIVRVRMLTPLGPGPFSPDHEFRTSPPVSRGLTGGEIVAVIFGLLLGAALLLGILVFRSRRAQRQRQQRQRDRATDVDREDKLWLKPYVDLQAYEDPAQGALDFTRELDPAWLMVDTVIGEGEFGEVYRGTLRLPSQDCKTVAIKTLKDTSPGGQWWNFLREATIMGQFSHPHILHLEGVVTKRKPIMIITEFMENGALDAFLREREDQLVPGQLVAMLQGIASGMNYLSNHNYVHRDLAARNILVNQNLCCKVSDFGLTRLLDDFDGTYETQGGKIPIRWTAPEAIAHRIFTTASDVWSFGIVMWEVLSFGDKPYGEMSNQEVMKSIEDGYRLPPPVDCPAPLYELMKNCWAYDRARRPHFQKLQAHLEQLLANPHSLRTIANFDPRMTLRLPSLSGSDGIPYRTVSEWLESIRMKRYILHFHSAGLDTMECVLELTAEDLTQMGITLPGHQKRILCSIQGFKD
Sequence of rat Peripheral-type Benzodiazepine Receptor (PBR), Tspo (gene 24230) (P16257 whole entry, looked up): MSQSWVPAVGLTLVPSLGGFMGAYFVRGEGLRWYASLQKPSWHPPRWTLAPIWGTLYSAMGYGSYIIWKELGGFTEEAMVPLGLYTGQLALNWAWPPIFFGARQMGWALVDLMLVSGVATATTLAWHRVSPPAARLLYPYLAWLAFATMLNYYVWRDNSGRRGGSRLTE
Sequence of Luciferin 4-monooxygenase (Photinus pyralis) (P08659 whole entry, looked up): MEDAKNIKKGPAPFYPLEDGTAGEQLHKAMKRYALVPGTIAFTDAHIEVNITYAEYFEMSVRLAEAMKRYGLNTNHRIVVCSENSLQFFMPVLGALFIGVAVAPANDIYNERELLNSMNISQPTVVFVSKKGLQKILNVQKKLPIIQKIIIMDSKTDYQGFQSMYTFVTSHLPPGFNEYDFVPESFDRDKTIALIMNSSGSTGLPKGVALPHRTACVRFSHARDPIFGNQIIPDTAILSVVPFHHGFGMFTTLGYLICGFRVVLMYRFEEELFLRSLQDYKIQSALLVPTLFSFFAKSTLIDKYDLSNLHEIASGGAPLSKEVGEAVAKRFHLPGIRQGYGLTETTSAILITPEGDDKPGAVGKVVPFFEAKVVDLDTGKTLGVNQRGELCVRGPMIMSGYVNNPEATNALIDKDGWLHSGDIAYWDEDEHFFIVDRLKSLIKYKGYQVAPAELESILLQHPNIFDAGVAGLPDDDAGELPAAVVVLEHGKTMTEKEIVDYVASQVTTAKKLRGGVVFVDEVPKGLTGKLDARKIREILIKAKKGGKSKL
Sequence of human Peripheral-type Benzodiazepine Receptor (PBR), TSPO (gene 706) (P30536 whole entry, looked up): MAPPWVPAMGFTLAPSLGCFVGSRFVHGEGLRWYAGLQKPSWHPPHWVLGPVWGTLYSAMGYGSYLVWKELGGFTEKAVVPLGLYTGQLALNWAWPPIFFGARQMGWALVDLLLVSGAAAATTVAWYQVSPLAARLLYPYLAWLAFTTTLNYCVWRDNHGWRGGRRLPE
Sequence of Nucleoli Translocation, AR (gene 367) (P10275 whole entry, looked up): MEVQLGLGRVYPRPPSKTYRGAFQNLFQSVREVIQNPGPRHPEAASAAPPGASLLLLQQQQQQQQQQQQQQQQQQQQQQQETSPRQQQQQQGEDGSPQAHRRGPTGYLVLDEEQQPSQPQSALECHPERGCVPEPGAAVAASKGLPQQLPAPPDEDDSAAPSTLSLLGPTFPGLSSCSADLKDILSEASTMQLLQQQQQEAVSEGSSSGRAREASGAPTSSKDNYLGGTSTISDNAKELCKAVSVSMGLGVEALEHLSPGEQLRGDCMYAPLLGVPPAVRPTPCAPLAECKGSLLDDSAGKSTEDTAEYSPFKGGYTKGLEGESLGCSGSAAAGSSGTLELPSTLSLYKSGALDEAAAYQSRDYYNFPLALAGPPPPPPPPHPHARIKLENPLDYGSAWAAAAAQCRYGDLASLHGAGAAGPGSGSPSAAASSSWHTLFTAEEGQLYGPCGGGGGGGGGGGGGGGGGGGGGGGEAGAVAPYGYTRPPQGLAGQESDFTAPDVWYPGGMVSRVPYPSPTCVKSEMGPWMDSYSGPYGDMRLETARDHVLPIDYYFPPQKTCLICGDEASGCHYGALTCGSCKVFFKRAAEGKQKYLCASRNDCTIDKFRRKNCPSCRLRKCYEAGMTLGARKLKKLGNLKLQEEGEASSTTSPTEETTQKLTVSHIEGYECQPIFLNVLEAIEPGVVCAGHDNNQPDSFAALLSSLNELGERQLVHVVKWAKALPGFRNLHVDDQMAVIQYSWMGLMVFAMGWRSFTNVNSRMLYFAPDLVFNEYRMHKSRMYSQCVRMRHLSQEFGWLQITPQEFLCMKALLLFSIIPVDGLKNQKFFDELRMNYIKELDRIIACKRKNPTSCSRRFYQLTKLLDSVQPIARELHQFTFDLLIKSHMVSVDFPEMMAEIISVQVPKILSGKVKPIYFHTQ
Sequence of Ratio of Nucleoli Translocation and Cytoplasm, AR (gene 367) (P10275 whole entry, looked up): as above

`CNC(=N[N+](=O)[O-])NCC1CCOC1` (centres undefined): the result in [1] was inactive.
Take `Nc1cc(Cl)cc(Cl)c1`: in assay [2], the half-maximal activity concentration (AC50) – broadly, the concentration at which the activity in the assay is half-maximal – is 17.1 µM (active). Further, the call in [3] and in assay [4] was inactive.
Regarding `O=S(=O)(c1ccccc1)c1ccccc1`, the values for the concentration at half-maximal activity (AC50) in assay [5] and in [6] were 10.1 µM (active) and 8.45 µM (active), respectively. In addition, the call in assay [7] was inactive.
Take `O=C(CCl)c1ccccc1`: the AC50 in assay [2] and in assay [3] was 43.8 µM (active) in each case. Moreover, the result in assay [4], in [8] and in [9] was inactive.
Turning to `CC(C)[C@@H](C(=O)O[C@@H](C#N)c1cccc(Oc2ccccc2)c1)c1ccc(Cl)cc1`, in assay [10], the compound was called inactive.
On to `CCOP(=O)(OCC)Oc1ccc([N+](=O)[O-])cc1`, for which the outcome in [5], in assay [6], in assay [11] and in [12] was inactive.
As to `CCC[N+](=O)[O-]`, in assay [13], the AC50 was 25 µM (active).
As for `CNC(=O)Oc1cc(C)c(SC)c(C)c1`, the AC50 was 11.7 µM (active) in [6]; 39.5 µM (active) in assay [14]; 21.2 µM (active) in assay [15]; 65.1 µM (active) in assay [12]; 24 µM (active) and 26.6 µM (active) in assay [18]; 71.1 µM (active) in assay [19]. Also, the outcome in assay [11], in [16], in [17] and in assay [19] was inactive.
Take `C=CC(=O)OCC(CC)CCCC` (centres undefined): the compound was classed as inactive in assay [2], in assay [3], in [4] and in assay [7].
Turning to `O=C(NC(=O)c1c(F)cccc1F)Nc1ccc(Oc2ccc(C(F)(F)F)cc2Cl)cc1F`, the result in assay [10] and in [1] was inactive. Further, the AC50 is 12.4 µM (active) in assay [11] and 1.28 µM (active) in [12].
For `CN(C)C(=O)C(c1ccccc1)c1ccccc1`, the compound was classed as inactive in [10].
For the compound `CC(C)CCCCCCCOP(=O)(Oc1ccccc1)Oc1ccccc1`, the results for the AC50 in assay [5] and in assay [6] were 6.03 µM (active) and 2.91 µM (active), respectively.
On to `CCC(C)(C)O`, for which, in assay [13], the compound was classed as inactive.
Regarding `O=P1(NCCCl)OCCCN1CCCl` (centres undefined), the result in assay [13] was inactive.
As to `CC(C)(O)C#N`, the AC50 in [2] is 36.7 µM (active). Besides, the compound was classed as inactive in [3] and in assay [4].
